Here are results for 40 sequences from the OligoGym collection.
Note: reference of the scale not given here.

The first test concerns the target PPARGC1A. The test can be described thus: pooled miR-30 sensor sort-seq; sequence = guide strand. The settings on record: shRNA.
For the sequence TAGGTAATGAAACCATAGCTGT, the sensor-assay potency score (higher = more potent) is -0.856.

For the sequence TTTCTAGTTGTCTAGAGTCTTG, the sensor-assay potency score (higher = more potent) was -1.22.

TTACATTTGAATATTCTTGATT: the sensor-assay potency score (higher = more potent) was found to be 0.253.

TAGGTCTGCATAGTTAGACTTG had a sensor-assay potency score (higher = more potent) of -0.55.

On to TTGTCTAGAGTCTTGGAGCTCC, for which the sensor-assay potency score (higher = more potent) came out at 0.145.

In turn, TTCGTCGTCAAAAACAGCTTGA registered a sensor-assay potency score (higher = more potent) of -0.0941.

TTAGACTTGAAAAATTGCTTGC yielded a sensor-assay potency score (higher = more potent) of 0.583.

The next test deals with PPCS. The description is as above. The settings on record: shRNA.
Sequence TAAATTTCCAAAGCCTTCCGAG came in with a sensor-assay potency score (higher = more potent) of -0.661.

TTCATTGTTATCTGCAGTGGGC displayed a sensor-assay potency score (higher = more potent) of -0.306.

For TTCACCATCTCTAAGAGCCCTG, the sensor-assay potency score (higher = more potent) was -0.3.

TTCTCTTCTATCTCTACGCCTT showed a sensor-assay potency score (higher = more potent) of -0.45.

Consider TAAACACAAAGGACTGTCGTGA, for which the sensor-assay potency score (higher = more potent) came out at 0.415.

Turning to TTGTAGTTTTCACCATCTCTAA, the sensor-assay potency score (higher = more potent) is -1.34.

TCTGATAGCAATAACTTGGTTT yielded a sensor-assay potency score (higher = more potent) of 0.221.

As for TTATCCACTATCTTCTCTTCTA, the sensor-assay potency score (higher = more potent) is -0.111.

The sequence TTTTTTTGTAGTTTTCACCATC had a sensor-assay potency score (higher = more potent) of -0.312.

Sequence TTTGGCACCATCTTCATTGTTA returned a sensor-assay potency score (higher = more potent) of 0.148.

For the sequence TTGATGCTGATAAATTTCCAAA, the sensor-assay potency score (higher = more potent) is -1.35.

The sequence TACAATAAACACAAAGGACTGT yielded a sensor-assay potency score (higher = more potent) of 0.367.

The target of another test is PPEF1. The test is described as above. The settings on record: shRNA.
Consider TAGTTTTCCAACATGAAGGAAA, for which the sensor-assay potency score (higher = more potent) was -0.591.

The sequence TTGTTCATCAGCATATTCGATG showed a sensor-assay potency score (higher = more potent) of -0.664.

With TAGTAGTTTTCTCTTGTGCTGT, the sensor-assay potency score (higher = more potent) was -0.247.

In turn, TTGTATGTGAGTGAAATTCGGC came in with a sensor-assay potency score (higher = more potent) of -0.494.

As for TTCATCAGCATATTCGATGGAC, the sensor-assay potency score (higher = more potent) is -0.181.

In the case of TTTTCTGTGGTCTTGAAGTTGG, the sensor-assay potency score (higher = more potent) is -0.736.

The sequence TTTTCCATAGTATCCACTCTTT yielded a sensor-assay potency score (higher = more potent) of -0.493.

TTATGCAAAATTTCTTTCGTGA gave a sensor-assay potency score (higher = more potent) of 0.493.

Consider TTTTATTGTGCTTCGAGTCAGT, for which the sensor-assay potency score (higher = more potent) was found to be 0.317.

In the case of TAATCTTACCAATAACAGCTTG, the sensor-assay potency score (higher = more potent) is -0.683.

Regarding TATCGAGTCCACATAATCCCAT, the sensor-assay potency score (higher = more potent) was -1.01.

For TAATGCTGAAACCAAATCCTAT, the sensor-assay potency score (higher = more potent) is -0.921.

The target in a further test is PPIA. The test is described as above. The following applies: shRNA.
The sequence TTGCTGGTCTTGCCATTCCTGG showed a sensor-assay potency score (higher = more potent) of -1.6.

Sequence TATTTCATAATCATAAACTTAA returned a sensor-assay potency score (higher = more potent) of -0.804.

As to ATAATCATAAACTTAACTCTGC, the sensor-assay potency score (higher = more potent) stood at 0.46.

TACAGAAGGAATGATCTGGTGG: the sensor-assay potency score (higher = more potent) was 0.317.

For TTTCACTTTGCCAAACACCACA, the sensor-assay potency score (higher = more potent) is -0.879.

Sequence TCTTCTTGCTGGTCTTGCCATT showed a sensor-assay potency score (higher = more potent) of -1.28.

Turning to TAACCAAATCCTTTCTCTCCAG, the sensor-assay potency score (higher = more potent) is -0.631.

With TTAGGATGAAGTTCTCATCTTC, the sensor-assay potency score (higher = more potent) was 0.589.

TAAACTTAACTCTGCAATCCAG came in with a sensor-assay potency score (higher = more potent) of -0.459.
